# Results: PubChem BioAssay
# Several values for one entry are separate records, joined by “and”; a condition that tells them apart may be missing. Equal entries are not always repeated. Inconclusive results are not listed. Activity calls are given as the source filed them. Unless noted, cut-off not given; nearly all actives show AC50 up to about 26 µM.
# Key:
# [1] = viability loss in pontine glioma line – cell-based, SU-DIPG-XXV, MIPE5.0, CellTiter-Glo, qHTS, dose response (AID 1347065); conditions: CellTiter-Glo ATP luminescence;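 further: cells exposed to compound for 48 hours before ATP readout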
# [2] = SU-DIPG-VI glioma cell viability, MIPE4.0 library, CellTiter-Glo luminescence, qHTS (AID 1347066; cut-off not given, nearly all actives have AC50 up to about 30 µM;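 further: cells exposed to compound for 48 hours before readout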); conditions: CellTiter-Glo ATP luminescence
# [3] = SU-DIPG-XXV glioma cell viability, MIPE5.0 library, qHTS (AID 1347068; cut-off not given, nearly all actives have IC50 up to about 30 µM;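 on IC50: cells exposed to compound for 48 hours before viability readout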)
# [4] = sensitizers of A549 cells to miR-34 induction, primary screen, imaging, A549 dox-inducible miR-34, nuclei and caspase counts (AID 1347080;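 active means compounds whose cell count with miR-34 switched on is under 0.7 times the count with it off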); conditions: A549 miR-34 inducible, Hoechst nuclei count, 48 h
# [5] = target: NAD(+) hydrolase SARM1 (Homo sapiens) (UniProt Q6SZW1); assay: SARM1 TIR NADase inhibitors, cell lysate, NAD-Glo luminescence (AID 1508614;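 active means compound whose remaining NAD level is above about 45 nM, limit read from the data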); conditions: SAM-TIR HEK293T lysate NADase, at 1 µM, stronger effect = higher value
# [6] = target: Mitogen-activated protein kinase 7 (Homo sapiens) (UniProt Q13164); assay: ERK5 transactivation activators in reporter cells, primary screen, cell-based, HTS (AID 1508626;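 active means luciferase signal above three times the same-plate solvent-only control wells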;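 further: luciferase driven by Gal4-ERK5 fusion binding five Gal4 sites before minimal TATA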); conditions: HeLa Gal4-ERK5 transactivation, 18 h, at 5 µM, stronger effect = higher value
# [7] = JHH-DIPG-1 glioma cell viability, MIPE5.0 library, CellTiter-Glo luminescence, qHTS (AID 1347067); conditions: JHH-DIPG-1 glioma viability, CellTiter-Glo ATP luminescence;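 further: cells exposed to compound for 48 hours before readout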
# [8] = LFS_MB_P medulloblastoma growth inhibition, cell-based, chromothripsis tumors, cisplatin or BGB combos (AID 1671449; in the data active means inhibition above about 80%;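 further: cells exposed for 96 hours; 0% = vehicle DMSO and 100% = killing by high DMSO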); conditions: LFS_MB_P medulloblastoma cells
# [9] = HDN33 neuroblastoma growth inhibition, cell-based, chromothripsis tumors, cisplatin or BGB combos (AID 1671450; in the data active means inhibition above about 80%;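 further: cells exposed to compound for four days; 0% = vehicle DMSO and 100% = cell killing by high DMSO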); conditions: HDN33 neuroblastoma cells, stronger effect = higher value
# [10] = ICB984 medulloblastoma cell growth inhibition, synergistic combos for chromothripsis tumors, cisplatin or BGB combos (AID 1671451; call rule not given here;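 further: cells exposed for 96 hours before readout; 0% = vehicle DMSO and 100% = killing by high DMSO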); conditions: ICB984 medulloblastoma cells, drug combinations, stronger effect = higher value
# [11] = LFS_MB_1R medulloblastoma cell growth inhibition, synergistic combos for chromothripsis tumors, cisplatin or BGB combos (AID 1671452; in the data active means inhibition above about 80%;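 further: cells exposed for 96 hours before readout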); conditions: LFS_MB_1R medulloblastoma cells, stronger effect = higher value
# [12] = HTB85 osteosarcoma cell growth inhibition, synergistic combos for chromothripsis tumors, BGB or cisplatin IC20 combos (AID 1671453; in the data active means inhibition above about 80%;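 further: cells exposed for 96 hours before readout; 0% = vehicle DMSO and 100% = high DMSO killing control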); conditions: HTB85 osteosarcoma cells, drug combinations, stronger effect = higher value
# [13] = CRL2098 osteosarcoma cell growth inhibition, synergistic combos for chromothripsis tumors, BGB or cisplatin IC20 combos (AID 1671454; in the data active means inhibition above about 80%;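 further: cells exposed for 96 h before readout; 0% = vehicle DMSO and 100% = killing by high DMSO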); conditions: CRL2098 osteosarcoma cells, drug combinations, stronger effect = higher value
# [14] = HD-MB03 medulloblastoma cell growth inhibition, synergistic combos for chromothripsis tumors, BGB or cisplatin IC20 combos (AID 1671455; in the data active means inhibition above about 83%;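 further: 0% = vehicle DMSO and 100% = high DMSO as cytotoxic control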); conditions: HD-MB03 medulloblastoma cells, stronger effect = higher value
# [15] = survival rescue of mitochondrial mutant cells in low glucose, primary screen, MELAS cybrids, Rieske KO mouse fibroblasts, CellTiter-Glo (AID 1508586;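 active means mean z-score across replicates of 1.96 or higher in either the MELAS or the Rieske mutant cell line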;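 further: z relative to plate mean and SD of compound and empty wells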)
# [16] = viability rescue of complex I mutant cybrids, primary screen, cell-based, galactose medium, ATP luminescence (AID 1645843;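 active means z-score of at least 1.8 in each of two replicates, scored against plate mean and spread of sample wells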;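 further: positive z means more ATP and so rescue of galactose-driven cybrid death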); conditions: complex I mutant cybrid cells, 72 h, stronger effect = higher value
# [17] = phospholipid biosynthesis inhibitors in animal cells, primary screen, cell-based, LOPAC library, screen 4 (AID 1347384; call rule not given here); conditions: phospholipid biosynthesis inhibition screen, at 10 µM
# [18] = stronger effect = lower value, cell number ratio, induced over uninduced
# [19] = measured here: relative caspase fold change +Dox/-Dox
# [20] = measured here: total cells with miR-34 induction, stronger effect = lower value
# [21] = measured here: total cells without miR-34 induction
# [22] = at 0.5 µM, stronger effect = higher value
# [23] = measured here: combination with BGB IC20, at 0.005 µM
# [24] = measured here: combination with BGB IC40, at 0.005 µM
# [25] = measured here: combination with BGB IC40, at 0.05 µM
# [26] = measured here: combination with cisplatin, at 0.5 µM, stronger effect = higher value
# [27] = measured here: combination with cisplatin, at 5 µM, stronger effect = higher value
# [28] = measured here: with BGB IC20 combination, at 0.5 µM
# [29] = measured here: with cisplatin IC20 combination, at 0.5 µM
# [30] = measured here: 5 uM single agent, at 5 µM
# [31] = measured here: combination with cisplatin, at 0.5 µM
# [32] = measured here: combination with cisplatin, at 5 µM
# [33] = measured here: with BGB IC20, at 0.5 µM
# [34] = measured here: with BGB IC20, at 5 µM
# [35] = measured here: with cisplatin IC20, at 0.5 µM
# [36] = measured here: with cisplatin IC20, at 5 µM
# [37] = measured here: combination with BGB at IC20, at 0.5 µM
# [38] = measured here: combination with cisplatin at IC20, at 0.5 µM
# [39] = measured here: combo with BGB at IC20, at 0.5 µM
# [40] = measured here: combo with cisplatin at IC20, at 0.5 µM
# [41] = MELAS cybrid survival, CellTiter-Glo 48 h, stronger effect = higher value
# [42] = Rieske KO mouse fibroblast survival, CellTiter-Glo 72 h
# Chain of NAD(+) hydrolase SARM1 (Homo sapiens) (Q6SZW1 whole entry, looked up, the tested form may be a part): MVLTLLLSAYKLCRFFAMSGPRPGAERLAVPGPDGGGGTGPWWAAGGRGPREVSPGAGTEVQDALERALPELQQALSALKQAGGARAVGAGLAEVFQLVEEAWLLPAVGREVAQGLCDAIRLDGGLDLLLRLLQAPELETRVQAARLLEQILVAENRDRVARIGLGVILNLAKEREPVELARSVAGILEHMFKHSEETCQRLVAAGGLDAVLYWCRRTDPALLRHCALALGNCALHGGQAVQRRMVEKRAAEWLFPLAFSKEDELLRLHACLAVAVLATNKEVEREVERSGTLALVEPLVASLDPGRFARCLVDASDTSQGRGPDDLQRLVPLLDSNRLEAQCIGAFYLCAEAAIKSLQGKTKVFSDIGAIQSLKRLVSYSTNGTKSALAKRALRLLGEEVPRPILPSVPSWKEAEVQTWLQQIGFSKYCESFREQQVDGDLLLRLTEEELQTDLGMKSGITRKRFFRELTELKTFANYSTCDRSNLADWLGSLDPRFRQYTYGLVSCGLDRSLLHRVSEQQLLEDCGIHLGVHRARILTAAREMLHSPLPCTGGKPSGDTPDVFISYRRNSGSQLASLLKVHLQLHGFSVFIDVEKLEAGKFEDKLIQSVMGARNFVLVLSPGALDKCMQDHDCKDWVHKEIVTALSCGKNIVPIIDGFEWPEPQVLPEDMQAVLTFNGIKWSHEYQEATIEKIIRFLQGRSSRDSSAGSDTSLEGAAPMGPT
# Chain of Mitogen-activated protein kinase 7 (Homo sapiens) (Q13164 whole entry, looked up, the tested form may be a part): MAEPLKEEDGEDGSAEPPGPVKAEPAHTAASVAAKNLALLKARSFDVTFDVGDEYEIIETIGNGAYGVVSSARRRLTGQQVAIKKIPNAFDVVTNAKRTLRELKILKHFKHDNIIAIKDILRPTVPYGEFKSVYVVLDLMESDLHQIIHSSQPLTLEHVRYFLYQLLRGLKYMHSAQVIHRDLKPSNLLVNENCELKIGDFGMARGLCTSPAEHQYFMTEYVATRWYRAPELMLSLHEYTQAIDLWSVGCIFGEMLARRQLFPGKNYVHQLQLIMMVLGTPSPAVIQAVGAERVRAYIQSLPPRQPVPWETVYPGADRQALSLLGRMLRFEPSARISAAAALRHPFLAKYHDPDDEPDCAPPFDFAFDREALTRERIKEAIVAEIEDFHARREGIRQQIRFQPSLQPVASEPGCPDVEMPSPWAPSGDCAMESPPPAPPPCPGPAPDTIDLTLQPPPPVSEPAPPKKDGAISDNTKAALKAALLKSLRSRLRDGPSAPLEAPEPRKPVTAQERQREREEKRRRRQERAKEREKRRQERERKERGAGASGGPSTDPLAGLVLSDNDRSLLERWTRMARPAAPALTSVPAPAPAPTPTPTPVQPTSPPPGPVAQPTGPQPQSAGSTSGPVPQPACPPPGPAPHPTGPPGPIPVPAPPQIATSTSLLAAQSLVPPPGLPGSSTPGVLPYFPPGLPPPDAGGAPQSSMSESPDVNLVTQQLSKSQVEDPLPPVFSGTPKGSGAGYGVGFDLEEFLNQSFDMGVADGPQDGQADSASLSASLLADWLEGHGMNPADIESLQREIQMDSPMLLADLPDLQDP
compound,measurement,setting,value
Nc1ncnc2c1ncn2[C@@H]1O[C@H](CO)[C@@H](O)[C@H]1O,outcome,[1],inactive
same,outcome,[2],inactive
same,outcome,[3],inactive
same,fold change,[4]; [18],0.803 (inactive)
same,fold change,[4]; [19],0.527
same,cell count,[4]; [20],10400
same,cell count,[4]; [21],12900
same,remaining NAD,[5],10 nM (inactive)
same,luciferase signal,[6],112 AU (inactive)
O=c1oc2c(O)c(O)cc3c(=O)oc4c(O)c(O)cc1c4c23,outcome,[1],inactive
same,outcome,[2],inactive
same,outcome,[7],inactive
same,outcome,[3],inactive
same,remaining NAD,[5],10 nM (inactive)
same,luciferase signal,[6],60 AU (inactive)
same,inhibition,[8]; [22],-26.4% (inactive)
same,inhibition,[8]; [23],13.8%
same,inhibition,[8]; [24],-25.9%
same,inhibition,[8]; [25],-14%
same,inhibition,[8]; [26],-13.4%
same,inhibition,[8]; [27],-36.9%
same,inhibition,"[9]; BGB combo, at 5 µM",-24.4%
same,inhibition,[9]; at 0.5 µM,-5.05% (inactive)
same,inhibition,"[9]; cisplatin combo, at 5 µM",3.04%
same,inhibition,[9]; [28],-1.3%
same,inhibition,[9]; [29],-3.36%
same,inhibition,"[9]; single agent, at 5 µM",-3.55%
same,inhibition,"[10]; BGB IC20 combo, at 0.005 µM",10.1%
same,inhibition,"[10]; BGB IC40 combo, at 0.005 µM",-45.8%
same,inhibition,"[10]; BGB IC40 combo, at 0.05 µM",-40.1%
same,inhibition,[10]; at 0.5 µM,-16.9% (inactive)
same,inhibition,"[10]; cisplatin combo, at 0.05 µM",-45.7%
same,inhibition,"[10]; cisplatin combo, at 0.5 µM",-24.8%
same,inhibition,"[10]; cisplatin combo, at 5 µM",-34.2%
same,inhibition,[10]; [30],-15.6%
same,inhibition,[11]; at 0.5 µM,-12.6% (inactive)
same,inhibition,[11]; [25],-1.97%
same,inhibition,[11]; [31],-11.4%
same,inhibition,[11]; [32],-1.35%
same,inhibition,[12]; at 0.5 µM,-9.37% (inactive)
same,inhibition,[12]; [33],-9.05%
same,inhibition,[12]; [34],-11.1%
same,inhibition,[12]; [35],-24.3%
same,inhibition,[12]; [36],-7.84%
same,inhibition,"[12]; single agent, at 5 µM",28.9%
same,inhibition,[13]; at 0.5 µM,-20.7% (inactive)
same,inhibition,[13]; [37],-5.49%
same,inhibition,[13]; [38],-39.6%
same,inhibition,[14]; at 0.5 µM,11.2% (inactive)
same,inhibition,[14]; [39],-0.451%
same,inhibition,[14]; [40],-7.75%
O=C(O)/C=C/c1ccc(Cn2ccnc2)cc1,outcome,[1],inactive
same,outcome,[2],inactive
same,outcome,[3],inactive
same,z-score,[15]; [41],-1.23 (inactive) and 0.348 (inactive)
same,z-score,[15]; [42],0.0439 and 0.14
same,z-score,[16],0 (inactive) and 0.26 (inactive)
CCN(CC)CCOc1ccc(/C(=C(\Cl)c2ccccc2)c2ccccc2)cc1,AC50,[1],13.2 µM (active)
same,outcome,[2],inactive
same,outcome,[3],inactive
same,fold change,[4]; [18],0.868 (inactive)
same,fold change,[4]; [19],0.906
same,cell count,[4]; [20],10700
same,cell count,[4]; [21],12300
CC(=O)O[C@]1(C(C)=O)CC[C@H]2[C@@H]3C=C(Cl)C4=CC(=O)[C@@H]5C[C@@H]5[C@]4(C)[C@H]3CC[C@@]21C,AC50,[1],33.2 µM (active)
same,outcome,[2],inactive
same,outcome,[3],inactive
same,fold change,[4]; [18],0.956 (inactive) and 0.85 (inactive)
same,fold change,[4]; [19],1.52 and 2.1
same,cell count,[4]; [20],8890 and 7970
same,cell count,[4]; [21],9300 and 9380
same,outcome,[17],inactive
same,z-score,[15]; [41],-0.4 (inactive)
same,z-score,[15]; [42],-0.158
same,remaining NAD,[5],10 nM (inactive)
same,luciferase signal,[6],52 AU (inactive)
same,z-score,[16],1.89 (inactive) and 0.36 (inactive)
Cn1c(=O)c2c(ncn2C)n(C)c1=O,outcome,[1],inactive
same,outcome,[2],inactive
same,outcome,[7],inactive
same,fold change,[4]; [18],0.965 (inactive) and 0.863 (inactive)
same,fold change,[4]; [19],1.02 and 1.01
same,cell count,[4]; [20],9770 and 10600
same,cell count,[4]; [21],10100 and 12300
same,outcome,[17],inactive
same,z-score,[15]; [41],0.603 (inactive)
same,z-score,[15]; [42],-0.496
same,remaining NAD,[5],10 nM (inactive)
same,luciferase signal,[6],32 AU (inactive)
same,z-score,[16],0.3 (inactive)
Nc1nc(=S)c2[nH]cnc2[nH]1,AC50,[1],1.48 µM (active)
same,AC50,[7],1.05 µM (active)
same,IC50,[3],4.17 µM (active)
same,fold change,[4]; [18],1.16 (inactive)
same,fold change,[4]; [19],0.96
same,cell count,[4]; [20],1820
same,cell count,[4]; [21],1580
same,remaining NAD,[5],10 nM (inactive)
same,luciferase signal,[6],52 AU (inactive)
same,inhibition,[8]; [22],-26.3% (inactive)
same,inhibition,[8]; [23],-7.21%
same,inhibition,[8]; [24],-35.9%
same,inhibition,[8]; [25],-9.84%
same,inhibition,[8]; [26],-38.8%
same,inhibition,[8]; [27],-43.8%
same,inhibition,"[9]; BGB combo, at 5 µM",73.6%
same,inhibition,[9]; at 0.5 µM,33.6% (inactive)
same,inhibition,"[9]; cisplatin combo, at 5 µM",70.5%
same,inhibition,[9]; [28],23.3%
same,inhibition,[9]; [29],18.7%
same,inhibition,"[9]; single agent, at 5 µM",80.7%
same,inhibition,"[10]; BGB IC20 combo, at 0.005 µM",-12.4%
same,inhibition,"[10]; BGB IC40 combo, at 0.005 µM",-52.4%
same,inhibition,"[10]; BGB IC40 combo, at 0.05 µM",-32.5%
same,inhibition,[10]; at 0.5 µM,-36% (inactive)
same,inhibition,"[10]; cisplatin combo, at 0.05 µM",-37.7%
same,inhibition,"[10]; cisplatin combo, at 0.5 µM",-55.5%
same,inhibition,"[10]; cisplatin combo, at 5 µM",-19.8%
same,inhibition,[10]; [30],-9.37%
same,inhibition,[11]; at 0.5 µM,-22.2% (inactive)
same,inhibition,[11]; [25],5.91%
same,inhibition,[11]; [31],-61.3%
same,inhibition,[11]; [32],-34.3%
same,inhibition,[12]; at 0.5 µM,1.06% (inactive)
same,inhibition,[12]; [33],3.8%
same,inhibition,[12]; [34],46%
same,inhibition,[12]; [35],-7.75%
same,inhibition,[12]; [36],16.3%
same,inhibition,"[12]; single agent, at 5 µM",52.5%
same,inhibition,[13]; at 0.5 µM,-31.6% (inactive)
same,inhibition,[13]; [37],-18.7%
same,inhibition,[13]; [38],-26.5%
same,inhibition,[14]; at 0.5 µM,-3.75% (inactive)
same,inhibition,[14]; [39],-3.35%
same,inhibition,[14]; [40],-7.29%
CC(C)[C@H](N)C(=O)OCCOCn1cnc2c(=O)[nH]c(N)nc21,outcome,[1],inactive
same,outcome,[7],inactive
same,outcome,[3],inactive
same,fold change,[4]; [18],0.847 (inactive)
same,fold change,[4]; [19],1.65
same,cell count,[4]; [20],9730
same,cell count,[4]; [21],11500
same,z-score,[15]; [41],0.38 (inactive) and 0.156 (inactive)
same,z-score,[15]; [42],0.16 and -0.416
same,remaining NAD,[5],10 nM (inactive)
same,luciferase signal,[6],32 AU (inactive)
same,z-score,[16],0.625 (inactive)
C[N+]1(C)[C@@H]2CC(OC(=O)[C@H](CO)c3ccccc3)C[C@H]1[C@@H]1O[C@@H]12 (stereo partly drawn),outcome,[1],inactive
same,outcome,[2],inactive
same,outcome,[7],inactive
same,outcome,[3],inactive
same,remaining NAD,[5],10 nM (inactive)
same,luciferase signal,[6],32 AU (inactive)
